Measured values from PubChem BioAssay (Tox21).
Several values for one entry are separate records, joined by “and”; a condition that tells them apart may be missing. Identical values can stand only once. Results filed as inconclusive are left out. Activity calls are given as the source filed them. Unless noted, the call rests on the fitted dose curve; in most records, active means well fitted curve in the direction sought with a large enough effect in the repeat runs; inconclusive means weak or mixed curves; inactive means no such curve, though single readings can be large; an effect the other way counts as inactive or inconclusive.

Legend:
[1] = qHTS assay for small molecule agonists of the p53 signaling pathway (AID 651631; calls by dose curve; further: nearly all actives have a fitted effect of over 15% in size; further: potency means the concentration at half of the fitted maximal effect)
Method in brief: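 Quantitative high-throughput format: 4,000 p53RE-bla HCT-116 cells/well, 5 h pre-incubation, 16 h compound exposure at 37 °C, 2 h room-temperature substrate step, fluorescence intensity measured.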

[2] = qHTS assay for small molecules that induce genotoxicity in human embryonic kidney cells expressing luciferase-tagged ATAD5 (AID 651632); further: nearly all actives have a fitted effect of over 15% in size; further: potency means the concentration at half of the fitted maximal effect
Method in brief: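 Increased luciferase signal from ATAD5-tagged reporter cells indicates DNA-damage-driven ATAD5 induction. HEK293T cells are treated for 16 hr at 37C before detection with Amplite.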

[3] = qHTS assay for small molecules that induce genotoxicity in human embryonic kidney cells expressing luciferase-tagged ATAD5 - cell viability (AID 651634; calls by dose curve; further: nearly all actives have a fitted effect of over 25% in size)
Method in brief: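 Cytotoxicity counterscreen in HEK293T cells bearing an ATAD5-luciferase reporter: live-cell protease activity measured by CellTiter-Fluor fluorescence after 15.5 hr compound exposure.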

[4] = qHTS assay for small molecule disruptors of the mitochondrial membrane potential - cell viability (AID 720634; calls by dose curve; further: nearly all actives have a fitted effect of over 20% in size; further: potency means the concentration at half of the fitted maximal effect)
Method in brief: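 After overnight attachment at 37 C, HepG2 cells received compound or DMSO vehicle for 1 hr. Viability is then taken from ATP-driven luminescence following a 30 min room-temperature CellTiter-Glo step.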

[5] = qHTS assay to test for compound auto fluorescence at 590 nm (red) in HepG2 cells (AID 720674)
Method in brief: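 Red autofluorescence (Ex/Em 540/590 nm, Rose Bengal sodium equivalents) was measured in HepG2 cells, 2,000 per well in MEM plus 10% FBS, plated overnight at 37 C. Readings were taken 1 hr after adding 23 nL compound or DMSO, at 37 C and 5% CO2.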

[6] = qHTS assay to test for compound auto fluorescence at 535 nm (green) in HepG2 cells (AID 720675)
[7] = qHTS assay to test for compound auto fluorescence at 460 nm (blue) in HEK293 cells (AID 720678)
Method in brief: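 Measured: blue fluorescence (Ex 405/Em 460 nm) of compound-treated HEK293 cells, incubated overnight at 37C with 5% CO2 and scaled to triamterene equivalents.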

[8] = qHTS assay to test for compound auto fluorescence at 590 nm (red) in HEK293 cells (AID 720679)
Method in brief: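 Using HEK293 cells at 2,000 per well, the screen added 23 nL of each compound after cell attachment and incubated overnight (37C, 5% CO2). The plate reader then captured red-label fluorescence, Ex/Em 540/590nm.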

[9] = qHTS assay for small molecule agonists of the p53 signaling pathway - cell viability (AID 651633; calls by dose curve;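 further: p53RE-bla HCT reporter cells with a stable beta-lactamase p53 reporter; series mostly up to about 83 µM; nearly all actives have a fitted effect of over 30% in size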)
Method in brief: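 Viability counter-read: CellTiter-Glo luminescence (30 min, room temperature) in the same p53RE-bla plates. These plates had been exposed to compounds for 16 h at 37 C.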

[10] = qHTS assay for small molecule disruptors of the mitochondrial membrane potential (AID 720635); further: potency means the concentration at half of the fitted maximal effect
Method in brief: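 Mitochondrial membrane potential tracked with Mito-MPS dye, red aggregates (ex 540/em 590 nm) against green monomers (ex 490/em 535 nm). Compound treatment 1 hr at 37C, dye 30 min in HepG2.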
On the % scale 0 is the no-effect control and ±100 the full control effect.

CC1=CC(=O)/C(=C(/C)O)C(=O)O1
inactive: Potency [1] | Potency [2] | Potency [3] | Potency [4] | outcome [5] | outcome [6] | Potency [7] | outcome [8]

O=C(CC(=O)c1ccccc1)c1ccccc1
inactive: Potency [1] | Potency [9] | outcome [5]
active: Potency [2] 11.7 µM | Potency [4] 36.9 µM | Potency [10] 11.7 µM

CC/C(=C\C(=N/O)C(N)=O)C(C)[N+](=O)[O-] (stereo not drawn)
inactive: Potency [1] | Potency [2] | Potency [3] | Potency [4] | Potency [10] | outcome [5] | outcome [6] | outcome [8]

CCCCC(CC)COCCCN (stereo not drawn)
inactive: Potency [1] | Potency [2] | Potency [9] | outcome [5] | Potency [7] | outcome [8]

CC(=O)N(O)CCCCCNC(=O)CCC(=O)N(O)CCCCCNC(=O)CCC(=O)N(O)CCCCCN
inactive: Potency [1] | Potency [2] | Potency [3] | Potency [4] | fluorescence, relative to Rose Bengal [5] 0.119% [at 18.6 µM] | fluorescence, % of fluorescein control [6] -0.0519% [at 18.6 µM] | fluorescence, % of triamterene [7] -0.0021% [at 18.6 µM] | fluorescence, % of fluorescent control [8] -0.043% [at 18.6 µM]

O=c1c2ccccc2nnn1CCl
inactive: Potency [1] | Potency [2] | Potency [3] | Potency [4] | Potency [10] | outcome [5] | Potency [7] | outcome [8]

Cl/C(=C\n1cncn1)c1ccc(Cl)cc1Cl
inactive: Potency [1] | Potency [2] | Potency [9] | Potency [4] | outcome [5] | outcome [6] | Potency [7]

NCc1ccccc1
inactive: Potency [1] | Potency [2] | Potency [3] | Potency [4] | Potency [10] | outcome [5] | Potency [7] | outcome [8]

Cc1ccc(C(=O)C(C)CN2CCCCC2)cc1 (stereo not drawn)
inactive: Potency [1] | Potency [2] | Potency [9] | Potency [4] | Potency [10] | outcome [5] | outcome [6] | Potency [7] | outcome [8]

c1ccc(CNCc2ccccc2)cc1
inactive: Potency [1] | Potency [2] | Potency [9] | Potency [4] | outcome [5] | outcome [6] | Potency [7]

CCCC[C@H]1CN(CC2CCOCC2)C(=O)OC12CCN(C1(C)CCN(C(=O)c3c(C)ncnc3C)CC1)CC2
inactive: Potency [1] | Potency [2] | Potency [3] | Potency [4] | Potency [10] | outcome [6] | Potency [7] | outcome [8]

O=C(O)Cc1sc(-c2ccccc2)nc1-c1ccc(Cl)cc1
active: Potency [10] 24.8 µM and 23.7 µM and 26.6 µM
inactive: Potency [1] | Potency [2] | Potency [9] | Potency [4] | outcome [5] | outcome [6] | Potency [7] | outcome [8]

Nc1ccc(C(=O)Nc2ccccc2N)cc1
inactive: Potency [9] | Potency [4] | outcome [5] | Potency [7] | outcome [8]
active: Potency [1] 10.6 µM | Potency [2] 8.41 µM | Potency [10] 13.3 µM

Cc1cccc(OCCOc2cccc(C)c2)c1
inactive: Potency [1] | Potency [2] | Potency [9] | Potency [4] | outcome [6] | Potency [7] | outcome [8]

Nc1cnn([C@@H]2O[C@H](CO)[C@@H](O)[C@H]2O)c(=O)n1
active: Potency [1] 1.94 µM
inactive: Potency [2] | Potency [9] | Potency [4] | outcome [5] | outcome [6] | outcome [8]

CCCCOC(O)CC (stereo not drawn)
inactive: Potency [1] | Potency [2] | Potency [9] | Potency [10] | outcome [5] | outcome [6] | Potency [7]

C1CCC2OC2C1 (stereo not drawn)
inactive: Potency [1] | Potency [2] | Potency [3] | Potency [4] | Potency [10] | outcome [5] | outcome [6] | Potency [7] | outcome [8]

N=C(N=C(N)N)N1CCOCC1
inactive: Potency [1] | Potency [2] | Potency [9] | Potency [4] | Potency [10] | fluorescence, relative to Rose Bengal [5] 0.372% [at 18.6 µM] | fluorescence, % of fluorescein control [6] -0.084% [at 18.6 µM] | fluorescence, % of fluorescent control [8] 0.0856% [at 18.6 µM]

CC(=O)/C(C)=C/C1C(C)=CCCC1(C)C (stereo not drawn)
inactive: Potency [1] | Potency [2] | Potency [9] | Potency [4] | Potency [10] | outcome [5] | outcome [6] | Potency [7] | outcome [8]

CC(C)c1cccc(C(C)C)c1NC(=O)NS(=O)(=O)c1cc(C(C)(C)O)co1
inactive: Potency [1] | Potency [2] | Potency [9] | Potency [4] | outcome [5] | outcome [6] | outcome [8]

Cc1cc(CC(=O)O)c(C)n1-c1ccc(Cl)cc1
inactive: Potency [1] | Potency [2] | Potency [9] | Potency [4] | Potency [10] | outcome [5] | outcome [6] | Potency [7]

CCCCCCOC(=O)CCC
inactive: Potency [1] | Potency [2] | Potency [3] | Potency [4] | Potency [10] | outcome [5] | outcome [6] | Potency [7] | outcome [8]

Cc1ncsc1CCO
inactive: Potency [1] | Potency [2] | Potency [3] | Potency [4] | outcome [5] | outcome [6] | Potency [7] | outcome [8]

C=CC(C)(CCC=C(C)C)OC(=O)c1ccccc1 (stereo not drawn)
inactive: Potency [1] | Potency [2] | Potency [9] | Potency [4] | outcome [5] | outcome [8]

Oc1ccc(C(O)CNCCCCCCNCC(O)c2ccc(O)c(O)c2)cc1O (stereo not drawn)
inactive: Potency [1] | Potency [2] | Potency [9] | Potency [4] | outcome [5] | Potency [7] | outcome [8]

CCC(C)N(C)C(=O)c1cc2ccccc2c(-c2ccccc2Cl)n1 (stereo not drawn)
inactive: Potency [1] | Potency [2] | Potency [3] | Potency [4] | Potency [10] | outcome [5] | outcome [6] | Potency [7] | outcome [8]

CC1(C)[C@H]2CC[C@]1(C)[C@H](O)C2
inactive: Potency [1] | Potency [2] | Potency [9] | Potency [4] | Potency [10] | outcome [5] | Potency [7] | outcome [8]

NC[C@H]1O[C@H](O[C@H]2[C@H](O)[C@@H](O[C@H]3O[C@H](CO)[C@@H](O)[C@H](N)[C@H]3O)[C@H](N)C[C@@H]2N)[C@H](O)[C@@H](O)[C@@H]1O
inactive: Potency [1] | Potency [2] | Potency [3] | Potency [4] | ratio activity, negative = MMP loss [10] 0.685% [at 8.08 µM] | fluorescence, relative to Rose Bengal [5] -0.029% [at 18.6 µM] and 0.338% [at 3.72 µM] | fluorescence, % of fluorescein control [6] -0.0979% [at 18.6 µM] and 0.0187% [at 3.72 µM] | fluorescence, % of triamterene [7] 0.0195% [at 18.6 µM] and -0.0441% [at 3.72 µM] | fluorescence, % of fluorescent control [8] 0.0121% [at 18.6 µM] and -0.0907% [at 3.72 µM]
